# Measurements as given in PubChem BioAssay (EPA / NIEHS).
# Where “and” joins values, the source holds several entries; their conditions need not be identical. Equal values may be shown once. A structure can be active in one record and inactive in another. Calls of active or inactive are those of the source. The calls were made as follows: active = hit-call score of the fitted dose curve at least 0.9, where 1 is the maximum; inactive = score below 0.9.
# Read-out: Human Leukocyte Antigen - DR isotype (HLADR), HLA-DRA (gene 3122)
# Test: BSK_BE3C_HLADR: BioMAP Diversity Plus: BE3C Assay for Human Leukocyte Antigen - DR isotype (HLADR) Biomarker Activity (AID 2283032)
# Settings: primary human bronchial epithelial cells; actives raise or lower the signal
# Method in brief: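 ELISA read-out of HLA-DR on human lung bronchial epithelial primary cells, measured 24 h post-dosing. Both increases and decreases were scored relative to DMSO vehicle.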
Structure (SMILES),AC50,outcome
CCN(CC)CCNc1ccc(CNC=O)c2sc3ccc(OC)cc3c(=O)c12,11 µM (active),
CCCOc1sc(C(=O)N2CCC(c3cc(CN)ccc3F)CC2)c(C)c1Br,7.9 µM (active),
OCCC(F)(F)C(F)(F)C(F)(F)C(F)(F)C(F)(F)C(F)(F)C(F)(F)C(F)(F)F,18.3 µM (active) and 24.1 µM (active),inactive
c1ccc2cc3c(ccc4ccccc43)cc2c1,,inactive
CC(O)CO (stereo not drawn),,inactive
C=C(C)C(=O)OCCC(F)(F)C(F)(F)C(F)(F)C(F)(F)C(F)(F)C(F)(F)F,,inactive
NC(=O)N(O)[C@@H]1C=C[C@H](Oc2cccc(Oc3ccc(F)cc3)c2)C1,,inactive
CC[C@H](C)[C@@H](C(=O)O)n1sc2ccccc2c1=O,,inactive
Cc1oc(-c2ccccc2)nc1CCOc1ccc(C[C@H](Nc2ccccc2C(=O)c2ccccc2)C(=O)O)cc1,3.01 µM (active),
CC#C[C@]1(O)CC[C@H]2[C@@H]3CCC4=CC(=O)CCC4=C3[C@@H](c3ccc(N(C)C)cc3)C[C@@]21C,,inactive
COCC(C)O (stereo not drawn),,inactive
COC(=O)CCCCC(=O)OC,,inactive
